Screens as filed in PubChem.
In the library only some 2.8% were active in any assay of this set; here they are far more common.
WRN inhibitor = qHTS for Inhibitors of WRN Helicase; Bifunctional 3'-5' exonuclease/ATP-dependent helicase WRN (Homo sapiens), Q14191; Potency, µM (titrated, usually from 114 µM), actives largely listed as inhibitors; AID 651768, 2012; WRN helicase unwinding, fluorescent forked duplex, kinetic; 360,000 tested, 0.46% active; note: nearly all actives have a fitted effect of over 55% in size
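Primary qHTS, 1536-well format. 20 nM WRN + compound, 15 min RT; start with 100 nM forked fluorophore/quencher duplex, 2 mM ATP (final); kinetic read ex 525/em 598 nm.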
POLH inh = qHTS for Inhibitors of Polymerase Eta | AID 588591, 2011 | recombinant Pol eta, fluorescent DNA replication assay | 390,000 tested, 1.2% active | DNA polymerase eta (Homo sapiens), Q9Y253 | Potency, µM (doses to about 114 µM), usual class: inhibitors
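Pol eta at 10 nM preincubated with compounds 15 min at room temperature; reaction started with fluorescent substrate (50 nM final) and read kinetically at 0 and 10 min.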
PI5P4Ka inh = qHTS for Inhibitors of phosphatidylinositol 5-phosphate 4-kinase (PI5P4K) | Phosphatidylinositol 5-phosphate 4-kinase type-2 alpha (Homo sapiens), P48426 | PI5P4Kalpha enzyme, ADP-Glo luminescence, 60 min; active compounds read low | max response, % | 330,000 tested, 1.2% active | AID 652105, 2013; active = max response of -50% or lower; inconclusive = between -30% and -50%; inactive = -30% or higher; note: value at the top dose of about 77 µM
Target sequence (P48426 whole entry, looked up): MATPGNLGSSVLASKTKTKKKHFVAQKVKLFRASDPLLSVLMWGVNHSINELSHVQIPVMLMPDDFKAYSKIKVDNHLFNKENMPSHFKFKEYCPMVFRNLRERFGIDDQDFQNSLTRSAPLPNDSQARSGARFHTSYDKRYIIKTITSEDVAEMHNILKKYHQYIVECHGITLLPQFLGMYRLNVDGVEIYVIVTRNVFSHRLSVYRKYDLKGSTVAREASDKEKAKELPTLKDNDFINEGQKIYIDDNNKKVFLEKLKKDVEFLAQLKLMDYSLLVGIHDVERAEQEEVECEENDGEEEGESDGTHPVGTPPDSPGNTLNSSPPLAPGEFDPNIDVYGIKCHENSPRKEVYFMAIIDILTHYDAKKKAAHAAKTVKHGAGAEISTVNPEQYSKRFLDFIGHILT
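PI5P4Kalpha ADP-Glo assay; 5 microM ATP final; 60 min RT reaction; HEPES pH 7.4/EGTA/CHAPS, 5% DMSO; controls lacking substrate or enzyme; luminescent end-point.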
Pol beta inh = qHTS Assay for Inhibitors of DNA Polymerase Beta; AID 485314, 2010; P06746; Pol beta primer extension/strand displacement, fluorescence kinetic; 340,000 tested, 1.3% active; Potency, µM (top dose mostly 114 µM), hits mostly inhibitors
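Pol beta (10 nM) was preincubated with compound for 15 min at room temperature. The reaction was then started with 50 nM substrate and read immediately and after a further 10 min at room temperature.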
POLI inh = qHTS for Inhibitors of Polymerase Iota | Potency, µM (top dose mostly 115 µM), most hits filed as inhibitors | 390,000 tested, 1% active | DNA polymerase iota (Homo sapiens), Q9UNA4 | Pol iota fluorescent replication assay, 10 min | AID 588590, 2011
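Fluorescent replication assay read twice, at 0 min and 10 min after adding 50 nM (final) substrate. Enzyme (10 nM) and compounds were first incubated 15 min at room temperature; enzyme-free buffer wells were negative controls.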
POLK inh = qHTS for Inhibitors of Polymerase Kappa. 400,000 tested, 0.53% active. purified Pol kappa, fluorescent DNA synthesis assay, 10 min. AID 588579, 2011. DNA polymerase kappa (Homo sapiens), Q9UBT6. Potency, µM (top dose mostly 107 µM), usual class: inhibitors
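Here, compound and 10 nM enzyme are combined for 15 min at room temperature; adding 50 nM substrate (final) starts DNA synthesis, tracked by fluorescence at 0 and 10 min against buffer-only wells.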
Numbers stand for hits; . = inactive; ? = inconclusive; / = not tested or not shown; ! = not active in a repeat; [ ] = dose if it differs, or a comment. Unless noted, calls come from the whole dose curve; as a rule, active = well fitted curve in the direction sought with a large enough effect; inconclusive = small, poorly fitted or top-dose-only effect, or another doubt; inactive = no such curve, though single readings can be large; an effect the other way counts as inactive or inconclusive.

SMILES	WRN inhibitor	POLH inh	PI5P4Ka inh	Pol beta inh	POLI inh	POLK inh
COc1ccc(N=C2S/C(=C\c3ccc(OCC(=O)O)cc3)C(=O)N2CCc2c[nH]c3ccccc23)cc1	?	.	-57	4µM	?	16µM
CCC1=NN2C(=N)/C(=C\c3ccc(SCc4ccco4)o3)C(=O)N=C2S1	50µM	16µM	-52	13µM	22µM	?
O=[N+]([O-])c1cc2oc3c(c2c(C=NCc2ccncc2)c1O)CCCC3	?	?	-80.8	17.8µM	?	?
Cc1ccc2nc(N3CCN(c4ccccc4F)CC3)c3nnnn3c2c1	/	.	/	.	.	.
O=C(O)C1CCN(C(=O)CCc2ccccc2)CC1	.	.	.	50µM	.	.
CCOC(=O)c1sc2ncn(CC(=O)Nc3cc(C)on3)c(=O)c2c1C	.	.	.	/	.	?
CCc1cc2c(-c3ccccc3)cc(=O)oc2cc1OC(C)C(=O)O (stereo not drawn)	.	.	.	?	.	.
O=C(Nc1ccncc1)c1ccc(Cl)c(S(=O)(=O)N2CCc3ccccc32)c1	.	.	.	/	.	.
Nc1c(-c2nc(-c3ccc4c(c3)OCO4)cs2)c2ccccn2c1C(=O)c1ccccc1	/	/	/	.	.	.
Fc1cccc(Cc2c(-c3ccc(Cl)cc3)nc3c(Cl)cc(C(F)(F)F)cn23)c1	.	/	.	/	/	/
O=C(CSc1ncnc2c1oc1ccccc12)NCc1ccco1	.	.	/	32µM	?	.
Cc1ccc2c(=O)c3ccccc3n(CCCN)c2c1C	/	/	/	/	/	7.94µM!
COc1ccc(CNC(=O)c2cnc(C)cn2)cc1	.[11.6 µM]	16µM	?	28µM	?	.
CC(=O)Nc1ccc(C2=NNC(=Nc3cccc(S(=O)(=O)N(C)C)c3)SC2)cc1	.	.	-71	.	.	.
Cc1cc(C)cc(NC(=O)CCn2cnc3ccccc3c2=O)c1	/	.	/	?	.	.
CCN(CC)CCOC(=O)c1ccc(N/C=C(/C#N)c2nc(-c3ccc(OC)c(OC)c3)cs2)cc1	.	?	-77	?	.	.
COC(=O)c1ccc(N2CCc3ccccc32)c([N+](=O)[O-])c1	.	.	.	.	.	.
Clc1ccccc1-c1cncnc1NCCN1CCOCC1	/	/	/	/	/	.
O=C(O)COc1ccc(Br)cc1/C=C1/SC(=O)N(CC(=O)N2CCCC2)C1=O	?	.	.	.	?	.
CC1=C(C(=O)Nc2ccccc2C(=O)NCCCOC(C)C)SCCO1	.	.	.	.	.	.
Cc1ccc(C(=O)CC(SCC(=O)O)c2ccc([N+](=O)[O-])cc2)cc1 (stereo not drawn)	.	.	.	.	10µM	.
CCCCCCCCCCC[N+](C)(C)CC/C=C1/c2ccccc2Sc2ccc(Cl)cc21	.	.	.	?	.	.
CC1(C)CC(=O)c2c(oc3ccc(NS(=O)(=O)c4cccc5cccnc45)cc23)C1	.	.	.	.	.	.
CN(C)/C=C(/C(=O)c1ccc(Cl)cc1)S(=O)(=O)c1ccc(Cl)cc1	.	.	/	.	.	.
Cc1ccc(Nc2c(-c3ccc(N(C)C)cc3)nc3ccccn23)cc1	/	.	/	.	.	.
SMILES	WRN inhibitor	POLH inh	PI5P4Ka inh	Pol beta inh	POLI inh	POLK inh
CC1(C)C(=O)Nc2ccccc2N1C(=O)COC(=O)c1cccnc1Cl	.	50.1µM	?	/	?	.
O=C(N/N=C/c1ccc(Cl)cc1Cl)c1ccc2nc[nH]c2c1	.	.	.	16µM	.	.
CCC1CCCCN1CCCNC(=O)c1ccc2c(c1)N(Cc1cccc(C)c1)C(=O)c1ccccc1S2(=O)=O (stereo not drawn)	/	.	/	.	.	.
CCN(c1ccc(C)c(C)c1)S(=O)(=O)c1ccc2c(c1)CCN2C(=O)CCC(=O)O	.	.	/	89µM	.	.
CCOC(OCC)c1nc(N)[nH]c(=O)c1CCCCc1ccccc1	.	.	-52	/	.	.
CC(=O)c1c(C)[nH]c2ccc(OCC(O)CNCCc3ccccc3)cc12 (stereo not drawn)	/	/	/	/	.	.
CCOC(=O)c1ccc(N2C(=O)C3CC=CCC3C2=O)cc1 (stereo not drawn)	.	.	/	.	89µM	.
CCN(CC)S(=O)(=O)c1ccc(S(=O)(=O)NCc2cccs2)cc1	.	.	.	.	.	.
C#CCOCCOCCOCCNc1nc(N2CCN(C(=O)CCCCCCCCCCNC(=O)[C@H](CO)n3cc(CCCSC)nn3)CC2)nc(N2CCN(C(=O)CCCCCCCCCCNC(=O)[C@H](CCCCN)n3cc(CCO)nn3)CC2)n1	?	?	-51	/	?	.
COc1cccc(/C=C2/NC(=O)N(CC(=O)Nc3ccc(C)cc3)C2=O)c1OCc1cccc(C(=O)O)c1	?	?	.	50µM	?	79µM
COc1cc(OC)cc(C(=O)OCC(=O)NCc2ccco2)c1	.[11.6 µM]	?	.	/	45µM	.
CN1CCN(C(c2ccc(F)cc2)c2ccc3cccnc3c2O)CC1 (stereo not drawn)	.	.	.	/	.	.
Cc1[nH]c2c(C)cccc2c1CC(=O)O	.	.	.	.	.	.
Cc1ccc(N2CC(C(=O)OCC(=O)Nc3c(C)cccc3C)CC2=O)cc1 (stereo not drawn)	.	.	.	/	/	/
Cn1c2ccccc2c(=O)c2cc(C#CC3(O)CCCCC3)ccc21	.	.	.	?	.	.
C[N+]1(CC(=O)c2ccc3ccccc3c2)CCOCC1	/	/	/	/	.	.
O=C(CSc1nc2sc3c(c2c(=O)n1-c1ccccc1)CCCC3)N/N=C/c1ccccc1C(=O)O	.	50.1µM	.	?	?	.
Cc1ccc(OCCn2nnc3sc4c(c3c2=O)CCC(C(C)(C)C)C4)cc1 (stereo not drawn)	/	/	/	22µM	.	.
CC(=O)Nc1ccc(Nc2nc3c(S(=O)(=O)c4cccc(Cl)c4)nnn3c3ccsc23)cc1	/	79µM	/	.	.	.
Cc1cc(C(F)F)n2nc(C(=O)Nc3sc4c(c3C#N)CCC4)nc2n1	.	22µM	.	?	50µM	?
Cc1sc(NC(=O)CSc2nc(O)cc(=O)[nH]2)nc1-c1ccccc1	?	.	.	.	?	.
CC1C(=O)N(Cc2cn(Cc3ccco3)nn2)CCS(=O)(=O)N1Cc1ccc(-c2ccncc2)cc1 (stereo not drawn)	.[11.6 µM]	50.1µM	.	/	/	/
Cc1cccc(-c2nc(SCCCOc3ccccc3Cl)n3[nH]c(=O)cc3n2)c1	/	?	/	?	.	.
CC1=CC2=NC(=O)/C(=C/c3coc4ccc(Cl)cc4c3=O)C(=N)N2O1	.	?	.	?	.	.
Cc1[nH]n(C(N)=S)c(=O)c1C(c1ccccc1)C(C#N)C#N (stereo not drawn)	.	.	.	.	?	.
COc1ccc(NC(=O)CN(c2ccccc2)S(=O)(=O)N(C)C)cc1OC	?	45µM	/	40µM	14µM	?
Cc1ccc(NC(=O)CSc2nc(NS(=O)(=O)c3ccccc3)cc(=O)[nH]2)cc1	50µM	22µM	?	22µM	?	22µM
CC(=O)OCc1nc2sc3c(c2c(=O)[nH]1)CCCC3	.	.	.	.	.	.
